Compound activity: PubChem, National Center for Advancing Translational Sciences (NCATS)
The sample as a whole holds a higher share of hits than the screen did.
TbPYK inhibitor – blocks Trypanosoma brucei pyruvate kinase; Q57TT1; TbPYK enzyme, Kinase-Glo Plus ATP luminescence, 45 min; actives 0.12% (n = 410,000); Potency, µM (top dose mostly 76.8 µM), inactives show at the top dose activity, negative = inhibition, actives largely listed as inhibitors; note: potency is the fitted concentration of half-maximal effect; % is set by controls: 0 for no effect and ±100 for the full control effect; nearly all actives have a fitted effect of over 50% in size
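In this concentration-response screen, enzyme-free wells defined baseline while DMSO plates tracked drift. Each reaction combined TbPYK, substrate, compound and 130 uM ADP for 45 min at room temperature. Kinase-Glo Plus luminescence gave the signal.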
Cycloheximide cs – counter-screen hit for Shiga toxin inhibitors, cycloheximide; cell reporter, cycloheximide protein synthesis inhibition counterscreen; max response, %; actives 12% (n = 300,000); in the data active = max response mostly above about 13%, no sharp cut-off; inactive = mostly below about 14%; note: read at 38.3 µM for the half of the compounds with a filed dose; 0% is about no effect
Shiga inhibitor – Shiga toxin inhibition; Vero cells, Shiga toxin protein synthesis inhibition reporter; inhibition, % at 38.7 µM; actives 9.2% (n = 290,000); AID 2315; in the data active = inhibition mostly above about 28%, no sharp cut-off; inactive = mostly below about 43%; note: 0% is about no effect
LmPK inhibitor – inhibitors of Leishmania mexicana pyruvate kinase; purified LmPK, Kinase-Glo ATP luminescence, 1 h; actives 0.37% (n = 290,000); Potency, µM (titrated, usually from 57.5 µM), inactives show at the highest dose activity change, negative = inhibition, hits mostly inhibitors; Q27686; note: potency is the fitted concentration of half-maximal effect; % is set by controls: 0 for no effect and ±100 for the full control effect
Target sequence (Q27686 whole entry, looked up): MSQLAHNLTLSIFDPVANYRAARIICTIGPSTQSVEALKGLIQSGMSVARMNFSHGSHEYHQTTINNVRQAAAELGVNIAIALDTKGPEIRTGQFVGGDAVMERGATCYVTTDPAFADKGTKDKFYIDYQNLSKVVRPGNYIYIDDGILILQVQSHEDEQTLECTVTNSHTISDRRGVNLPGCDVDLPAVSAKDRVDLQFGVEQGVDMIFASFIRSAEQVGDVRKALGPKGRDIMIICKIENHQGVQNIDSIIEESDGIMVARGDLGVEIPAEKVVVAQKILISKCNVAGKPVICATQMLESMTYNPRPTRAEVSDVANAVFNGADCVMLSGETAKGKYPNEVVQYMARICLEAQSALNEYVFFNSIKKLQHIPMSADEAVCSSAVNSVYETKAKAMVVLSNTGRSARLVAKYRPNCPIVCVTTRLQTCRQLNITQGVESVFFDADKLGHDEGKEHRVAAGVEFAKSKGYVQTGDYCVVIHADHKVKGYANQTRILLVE
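ATP generated from ADP (0.1 mM) and PEP (0.5 mM) by 0.1 nM LmPK over 1 h at room temperature (pH 7.2 imidazole buffer) was detected by coupled luciferase luminescence. Values were normalized to uninhibited and no-enzyme wells.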
RE007 growth inh – less growth of the S. pombe RE007 Vpr strain | S. pombe RE007 Vpr strain, BacTiter-Glo ATP luminescence, 24 h | AID 651644 | Potency, µM (highest dose often 92.2 µM), without a hit: top-dose activity change, negative = less growth, hits mostly inhibitors | actives 0.21% (n = 360,000); active = well fitted falling curve with a large enough effect; inconclusive = small, poorly fitted or top-dose-only effect; inactive = no such curve, though single readings can be large or run the other way; note: potency is the fitted concentration of half-maximal effect; % is set by controls: 0 for no effect and ±100 for the full control effect; nearly all actives have a fitted effect of over 50% in size
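Fission yeast RE007 carrying one integrated HIV-1 vpr copy, seeded at OD 0.01 in PMG+AL medium with 23 nL pinned compound. Grown 24 h at 30 degrees; viability read by BacTiter-Glo luminescence after 5 min.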
Giardia FBPA inh – Giardia lamblia aldolase inhibition; A8B2U2; Potency, µM (top dose mostly 59.6 µM), for the others: top-dose activity, negative = inhibition, usual class: inhibitors; actives 0.71% (n = 290,000); purified Giardia FBPA; note: potency is the fitted concentration of half-maximal effect; % is set by controls: 0 for no effect and ±100 for the full control effect; nearly all actives have a fitted effect of over 55% in size
Target sequence (A8B2U2 whole entry, looked up): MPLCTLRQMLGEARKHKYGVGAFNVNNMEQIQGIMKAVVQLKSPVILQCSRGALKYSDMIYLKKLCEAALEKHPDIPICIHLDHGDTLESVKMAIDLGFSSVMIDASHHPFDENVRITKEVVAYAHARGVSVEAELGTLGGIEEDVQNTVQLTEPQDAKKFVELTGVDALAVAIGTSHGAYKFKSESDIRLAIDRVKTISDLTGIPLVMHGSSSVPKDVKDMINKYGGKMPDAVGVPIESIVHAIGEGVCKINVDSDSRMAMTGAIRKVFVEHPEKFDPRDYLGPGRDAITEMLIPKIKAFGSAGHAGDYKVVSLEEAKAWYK
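Giardia FBPA (40 nM reagent) was preincubated 10 min at RT with compound (up to 57.5 uM final), then substrate plus GAPDH/TPI/NAD/arsenate coupling system with diaphorase/resazurin was added; resorufin fluorescence (525/598 nm) was read after 20 min.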
The depositor's hits bear a star; u = inconclusive; x = not tested or not shown; [ ] = remark or other dose. Unless noted, calls come from the whole dose curve; as a rule, active = well fitted curve in the direction sought with a large enough effect; inconclusive = small, poorly fitted or top-dose-only effect, or another doubt; inactive = no such curve, though single readings can be large; an effect the other way counts as inactive or inconclusive.

SMILES | TbPYK inhibitor | Cycloheximide cs | Shiga inhibitor | LmPK inhibitor | RE007 growth inh | Giardia FBPA inh
Cc1cc(C(=O)Nc2ccc(Cl)cc2)c(C)n1-c1ccccc1 | -6.1% | 6.3 | 7.4 | -24.8% | -11.8% | u
Cc1ccc2cc(C=O)c(N3CCOCC3)nc2c1C | 1.8% | -2.8 | x | -0.6% | -0.8% | -2.0%
O=C1[C@H]2[C@H]3[C@H](O)[C@H](O)C/C(=N/OCc4ccccc4)[C@@H]3CC[C@@H]2C(=O)N1C[C@@H]1CCCO1 | x | x | x | x | x | -7.1%[12.9 µM]
O=C1[C@@H]2[C@H]3[C@H](O)[C@H](O)C/C(=N/OCc4ccccc4)[C@@H]3CC[C@H]2C(=O)N1c1ccc(F)cc1F | x | x | x | x | x | -1.5%[12.9 µM]
CC(C)(C)NC(=O)c1ccccc1-c1nc(-c2ccccc2Cl)no1 | -3.6% | 24.7* | 29.7 | -2.7% | 17.0% | -13.1%
O=C1Nc2ccccc2S/C1=C/NCc1ccccc1Cl | -15.8% | 12.9 | 39.4 | -0.4% | -7.2% | 3.9%
Cc1sc(NC(=S)NC(=O)c2ccco2)c(C#N)c1C | 5.6% | 15.4* | 27.0 | -0.7% | 8.2% | u
CC(=O)N1CCN(c2ccc(NC(=O)c3cccc(C)c3)cc2)CC1 | 1.7% | 12.8* | x | -1.4% | 4.5% | 1.0%
CCc1ccc2nc3n[nH]c(N)c3cc2c1 | -4.0% | 44.5* | 75.2* | -14.7% | 19.1% | 0.0%
COc1ccc(Br)c(C(=O)Nc2nc3ccccc3[nH]2)c1 | 0.5% | 53.7* | 68.5* | 0.0% | 2.8% | u
CCc1ccc(NC(=O)C(=O)NCC2CCCO2)cc1 (centres undefined) | 5.2% | 45.7* | 101.2* | 0.4% | -3.0% | 0.2%
COc1nc(C)cnc1NS(=O)(=O)c1cccnc1-c1ccc(-c2nnco2)cc1 | 0.0% | x | x | x | x | x
c1ccc2nc3c(nc2c1)[nH]c1ccccc13 | -4.3% | 63.7* | 103.5* | -10.0% | -14.9% | -14.5%
CCc1ccc(NC(=O)c2nn(-c3ccc(OC)cc3)c(=O)c3c2c2ccccc2n3C)cc1 | 0.4% | x | x | x | x | x
CNCc1ccc(OCc2ccccc2)c(OC)c1 | -1.4% | 28.5* | 26.5 | -3.3% | 14.6% | -3.8%
Cc1cc(C)c(S(=O)(=O)Nc2ccc(N(C)C)cc2)c(C)c1-n1cnnn1 | -6.8% | 42.9* | 75.9* | 0.0% | -15.5% | -10.5%
COc1cccc([C@@H]2Oc3ccc(Br)cc3C(=O)[C@H]2OC(=O)NS(=O)(=O)c2ccc(C)cc2)c1 | x | x | x | x | x | 3.0%
O=C1S/C(=C/c2ccc(N3CCOCC3)o2)C(=O)N1Cc1c(F)cccc1Cl | u | 5.5 | 1.0 | 3.0% | -8.2% | -20.4%
O=C(O)c1cc(S(=O)(=O)Nc2ccc3c(c2)OCCO3)c(Cl)cc1Cl | 0.9% | 73.1* | 137.3* | -0.9% | -5.8% | -12.1%
CCOC(=O)c1cnn(-c2ccc([N+](=O)[O-])cc2)c1N | 2.0% | 14.9* | 17.9 | -1.6% | 3.8% | 4.1%
c1ccc(-c2csc3ncnc(NCc4ccccn4)c23)cc1 | 0.6% | -3.4 | -5.8 | 0.8% | 5.7% | u
COc1cccc(NC(=O)N2CCN(c3nc(-c4cccc(OC)c4)cs3)CC2)c1 | -21.8% | 9.8 | 2.0 | 2.2% | -2.6% | -5.7%
CCN(CC)S(=O)(=O)c1cccc(C(=O)Nc2cc(C)cc(C)c2)c1 | -2.1% | 16.7* | 39.2* | 0.5% | 3.5% | -0.6%
CCOC(=O)c1ccc(NC(=O)C2CC2)cc1 | 0.8% | 22.4* | 71.6* | -3.3% | 8.1% | 3.0%
CC(C)C(=O)Nc1cccc(-c2cn3ccccc3n2)c1 | 0.5% | 13.8* | 17.3 | 0.4% | -6.2% | -0.4%
SMILES | TbPYK inhibitor | Cycloheximide cs | Shiga inhibitor | LmPK inhibitor | RE007 growth inh | Giardia FBPA inh
Cc1ccc(C)c(NC(=O)CCC(=O)N/N=C/c2ccc3c(c2)OCO3)c1 | -13.1% | 19.7* | 42.5 | 0.6% | -1.0% | -5.0%
O=c1ccc2cc(O[C@H]3OC(CO)C(O)C(O)C3O)c(O)cc2o1 (some centres undefined) | x | x | x | x | x | -2.0%
COc1ccc2nc(N3C(=O)/C(=C/c4ccccc4)NC3=S)sc2c1 | 2.6% | 3.5 | 16.0 | -1.7% | u | 26.1%
CCCn1nnc(NC(=O)c2ccc(Cl)cc2Cl)n1 | 0.4% | 45.0* | 112.9* | -7.6% | 3.9% | -2.7%
N#C/C(=C\c1ccc([N+](=O)[O-])cc1)c1ccccn1 | -3.7% | 28.9* | 49.4* | -14.8% | -20.2% | 1.7%
COc1ccc(C)cc1NC(=O)c1nnn(-c2c(C)cccc2C)c1C | -2.3% | x | x | x | x | x
COc1ccc(C(C#N)N2CCC(c3ccccc3)=N2)cc1OC (centres undefined) | -3.3% | 16.9* | 27.0 | -0.4% | -21.7% | -2.0%
N#C/C(=C/c1ccc(C(=O)O)cc1)C(=O)Nc1ccccc1 | -15.5% | 7.3 | -15.5 | -1.4% | -11.5% | 0.2%
CC(C)(C)c1ccc(Cn2cnc(-c3ccc([N+](=O)[O-])cc3)c2)cc1 | 4.2% | 40.3* | 54.3* | 1.9% | 7.1% | -14.9%
C[C@H]1OC(=O)CC[C@@H]2[C@]1(C)CCC1[C@@]2(C)CC[C@@]2(C)C3CC(C)(C)CC[C@]3(CO)CC[C@]12C (some centres undefined) | x | x | x | x | x | 1.9%
Cc1cc(C)c[n+](CC(=O)c2cc3ccccc3oc2=O)c1 | -2.2% | -6.1 | -15.3 | 2.9% | -11.3% | -4.4%
COc1ccc(/C=C/C(=O)Nc2ccccc2C(=O)O)cc1 | -3.1% | -2.6 | -4.4 | u | -13.0% | -29.6%
COC(=O)c1ccc(-c2ccc(C3C4C=CCC(C)C4C(=O)N3Cc3ccccc3)c(F)c2)cc1 (centres undefined) | x | 8.6 | 15.9 | x | x | 0.1%
CC(=O)n1cc(C=C2C(=O)NC(=O)NC2=O)c2ccccc21 | 28.2µM* | -1.7 | 3.8 | -0.6% | 4.6% | u
O=C(c1ccc2c(c1)OCCO2)C1CCN(C(=O)Nc2ccc(F)cc2)CC1 | -8.2% | 14.8 | 19.2 | 0.0% | 3.1% | x
CC(C)c1nc(C#N)c(NN)o1 | 0.7% | 49.3* | 116.1* | -2.0% | 3.0% | u
CC1CCN(C(=O)Cn2cnc3c(cnn3C(C)(C)C)c2=O)CC1 | 4.0% | 55.8* | 92.7* | 9.5% | 14.2% | -0.6%
O=[N+]([O-])c1ccc(-c2nnc(S)n2-c2ccccc2)cc1 | x | 28.4* | x | 6.6% | x | 12.4%
Cc1cc(C)c2nc(N3CCC(C(=O)NCCCN4CCCCC4)CC3)sc2c1 | -1.7% | 4.9 | 18.2 | -3.0% | 26.3% | 1.5%
C#CCCCO/N=C1/C[C@@H](O)[C@@H](O)[C@@H]2[C@@H]3C(=O)N(Cc4ccc5c(c4)OCO5)C(=O)[C@H]3CC[C@H]12 | x | x | x | x | x | 1.2%[12.9 µM]
NNC(=O)c1ccc(CSc2cccc3cccnc23)cc1 | 0.4% | 23.1* | 20.2 | 0.9% | 24.0% | -14.6%
O=C(Cc1ccccc1F)Nc1nc2ccccc2[nH]1 | 3.2% | 24.1* | 41.5 | 0.8% | 18.6% | -2.6%
CCc1ccc(S(=O)(=O)c2nnn3c2nc(NC(C)C)c2cc(Cl)ccc23)cc1 | 3.0% | x | x | x | x | x
Cc1cc2nc(-c3ccc[nH]c3=O)n(Cc3cccc(F)c3)c2cc1C | -0.7% | 7.0 | 56.0 | 11.8% | -7.6% | 9.1%
